The panel holds about 83,000 compounds, 20% with a hit somewhere; the sample as a whole holds those more often.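 In brief: 96-well plates, 48 h treatment, single concentration, percent growth endpoint.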 A number with no mark means an inactive call. The source made the active and inactive calls. The calls were made as follows: active = growth percent below 10; inactive = the rest.

This experiment relates to HL-60(TB) leukemia. As to the kind of experiment: NCI-60 one-dose screen, 48 h (100 = growth as untreated, 0 = no growth, -100 = all killed). The settings on record: 10 µM unless noted.
For the compound `O=[N+]([O-])c1cccc([I+]c2ccccc2)c1`, the growth is 37.9%.

`N#C/C(=C\c1ccc(-c2cccc(C(F)(F)F)c2)o1)c1ccccc1`: the growth is 96.2%. Consider `CCCCCN1C=C/C(=C\C(=O)N(C)c2cccc3ccccc23)c2ccccc21`, for which the growth was 97.1%.

As to `N#Cc1c(NC(=O)c2cccs2)[n+]([O-])c2ccc(F)cc2[n+]1[O-]`, the growth is 91.6%. In the case of `N=C(N)c1ccc(-c2ccc(-c3ccc(Cl)c(Cl)c3)o2)cc1`, the growth is -45.5% (active). For the compound `O=[N+]([O-])c1cc[n+]([O-])cc1`, the growth is 36.1%. Regarding `COC(=O)C12C3C(=O)N(c4ccc(OC)cc4)C(=O)C3C(c3cn(-c4ccccc4)nc3C)N1[C@H](c1cn(-c3ccccc3)nc1C)[C@@H]1C(=O)N(c3ccc(OC)cc3)C(=O)[C@@H]12` (some centres undefined), the growth is 106%. Turning to `CN1C(=O)/C(=C/c2ccc(C(=O)Nc3ncc(Cc4cc(Cl)ccc4Cl)s3)cc2)SC1=S`, the growth is 91%. On to `C1=C(c2ccccc2)c2ccccc2C1`, for which the growth is 95.1%. Consider `OCCNc1nccc(N2CCN(c3ccnc4cc(Cl)ccc34)CC2)n1`, for which the growth is 47.8%. Consider `CNc1ccc2c(c1)c1ccccc1n2C`, for which the growth was 93.7%. Under `O=C1C(=O)N(Cc2ccc(-c3ccccc3)cc2)c2ccc(OC(F)(F)F)cc21` stands 17.7%; under `CC(=O)c1c[nH]c2ccc(-c3ccnc(Nc4ccc(NC(=O)C5CCCC5)c(CN5CCOCC5)c4)n3)cc12`, -31.5% (active); under `CCN(CC)CCCC(C)Nc1ccnc(/C=C/c2ccc(Cl)cc2)c1` (centres undefined), 65.9%.

Source of the values: PubChem BioAssay (NCI).
